Assay results taken from ChEMBL document CHEMBL3988442, “University of Dundee, Small-Polar-MMV Screening Library” (2021).

Target: T1, Methionyl-tRNA synthetase, putative (Leishmania donovani (strain BPK282A1)) (UniProt E9BF75)
T1 sequence (whole entry): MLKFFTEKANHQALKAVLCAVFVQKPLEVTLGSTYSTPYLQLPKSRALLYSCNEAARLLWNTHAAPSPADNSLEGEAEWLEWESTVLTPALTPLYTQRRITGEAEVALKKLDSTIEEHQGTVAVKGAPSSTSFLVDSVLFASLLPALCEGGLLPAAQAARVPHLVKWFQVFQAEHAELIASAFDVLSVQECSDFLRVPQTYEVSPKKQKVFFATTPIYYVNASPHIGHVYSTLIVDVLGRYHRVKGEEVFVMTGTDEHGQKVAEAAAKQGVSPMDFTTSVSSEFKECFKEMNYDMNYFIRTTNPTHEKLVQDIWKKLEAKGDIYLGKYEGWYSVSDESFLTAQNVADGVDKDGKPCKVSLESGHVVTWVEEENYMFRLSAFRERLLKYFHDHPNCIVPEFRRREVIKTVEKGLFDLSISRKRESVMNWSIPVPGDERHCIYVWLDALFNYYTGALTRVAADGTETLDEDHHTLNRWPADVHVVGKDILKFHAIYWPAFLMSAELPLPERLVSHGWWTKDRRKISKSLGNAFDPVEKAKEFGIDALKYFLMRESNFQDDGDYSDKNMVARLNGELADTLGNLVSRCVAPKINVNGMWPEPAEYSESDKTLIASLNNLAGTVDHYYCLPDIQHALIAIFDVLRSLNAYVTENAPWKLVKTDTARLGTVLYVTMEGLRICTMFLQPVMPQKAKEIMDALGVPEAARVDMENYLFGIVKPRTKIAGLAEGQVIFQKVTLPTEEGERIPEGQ
Assay: Leishmania donovani Methionine tRNA synthetase (LdMetRS):v7. Dose response assay
Type: functional
Parameters: conc 80 nM, time 150 minutes

CN1CCC(CNC(=O)c2ccc3ccc(N4CCN(S(C)(=O)=O)CC4)n3c2)CC1
PXC50 (BOTTOM 1.275548684, HILLSLOPE 2.230174864, MAX_EFFECT 66.02870813, TOP 65.69793646): 4.77
PXC50 (BOTTOM -0.677256268, HILLSLOPE 1.919543897, MAX_EFFECT 70.20109689, TOP 75.47637091): 4.69

Cc1cc(C(=O)NC2CCCC2)cn2c(N3CCN(S(C)(=O)=O)CC3)ccc12
PXC50 (BOTTOM 3.715191159, HILLSLOPE 1.052339001, MAX_EFFECT 54.38596491, TOP 65.94212945): 4.67
PXC50 (MAX_EFFECT 46.875): < 4

CCOC(=O)c1sc2nc(C)nc(NC3CCCCC3)c2c1C
PXC50 (MAX_EFFECT 13.06532663): < 4
PXC50 (MAX_EFFECT 16.95331695): < 4

O=C(NCC1CCCCC1)c1cc(=O)c2ccc(F)c(O)c2o1
PXC50 (MAX_EFFECT 5.182341651): < 4
PXC50 (MAX_EFFECT -0.4784689): < 4

CS(=O)(=O)N1CCN(c2ccc3ccc(C(=O)NC4CCN(c5ncccn5)CC4)cn23)CC1
PXC50 (BOTTOM 1.498519447, HILLSLOPE 2.25926472, MAX_EFFECT 69.85645933, TOP 69.17206782): 4.97
PXC50 (BOTTOM 9.613017987, HILLSLOPE 3.179249655, MAX_EFFECT 74.58866545, TOP 74.15419217): 4.86

CC(C)C[C@H](N)COc1ccccc1-c1ccnn1C
PXC50 (MAX_EFFECT 4.572564612): < 4
PXC50 (MAX_EFFECT 5.733944954): < 4

Cc1cc2c(N3CCN(C)CC3)nc(-c3cccnc3)nc2s1
PXC50 (MAX_EFFECT 6.010928962): < 4
PXC50 (MAX_EFFECT 7.486631016): < 4

CCNc1nc(-c2ccc(CC)cc2)cc(C(F)(F)F)n1
PXC50 (MAX_EFFECT 8.510638298): < 4
PXC50 (MAX_EFFECT 9.32642487): < 4

Cc1nccn1CCCn1cncc1-c1ccc2c(c1)CCCN2C
PXC50 (MAX_EFFECT 9.523809524): < 4
PXC50 (MAX_EFFECT 19.43925234): < 4

Cc1nc(N(C)CC(=O)N2CCCC2)c2c3c(sc2n1)CCCC3
PXC50 (MAX_EFFECT 3.703703704): < 4
PXC50 (MAX_EFFECT 3.733333333): < 4

Cc1nc(N2CC[C@@H](O)C2)c2c3c(sc2n1)CCCC3
PXC50 (MAX_EFFECT 8.838383838): < 4
PXC50 (MAX_EFFECT 10.20408163): < 4

CC(=O)N1CCC(NC(=O)c2ccc3ccc(N4CCN(S(C)(=O)=O)CC4)n3c2)CC1
PXC50 (BOTTOM 2.919824671, HILLSLOPE 1.594432626, MAX_EFFECT 67.35849057, TOP 70.74594509): 4.9
PXC50 (BOTTOM 3.112441615, HILLSLOPE 1.895765793, MAX_EFFECT 63.92694064, TOP 65.42596591): 4.95

CC(C)C[C@H](N)COc1ccc(OC(F)(F)F)c(F)c1
PXC50 (MAX_EFFECT 10.87420043): < 4
PXC50 (MAX_EFFECT 10.97308489): < 4

Cc1nc(N2CCN(CCO)CC2)c2c(-c3cccs3)csc2n1
PXC50 (MAX_EFFECT 9.693877551): < 4
PXC50 (MAX_EFFECT 12.37373737): < 4

CO[C@H]1[C@@H]2CC[C@H]1CN(c1nc(C)nc3sccc13)C2
PXC50 (MAX_EFFECT 8.838383838): < 4
PXC50 (MAX_EFFECT 9.693877551): < 4

Cc1cc(C(F)(F)F)nc(N(C)Cc2c(C)noc2C)n1
PXC50 (MAX_EFFECT 10.44386423): < 4
PXC50 (MAX_EFFECT 10.70496084): < 4

CCc1nc(N2CCN(c3ncccn3)CC2)c2cc(CC)sc2n1
PXC50 (MAX_EFFECT 23.46666667): < 4
PXC50 (MAX_EFFECT 25.3968254): < 4

COCCNc1nc(-c2ccccn2)nc2sc3c(c12)CCCC3
PXC50 (BOTTOM 1.822787583, HILLSLOPE 1.291311311, MAX_EFFECT 71.49122807, TOP 102.6012048): 4.27
PXC50 (BOTTOM -5.083400143, HILLSLOPE 1.043102409, MAX_EFFECT 66.66666667, TOP 106.555572): 4.25

Nc1noc2ccc(-c3cnc4ccc(NCCN5CCC(F)(F)CC5)nn34)cc12
PXC50 (MAX_EFFECT 10.96491228): < 4
PXC50 (MAX_EFFECT 13.23155216): < 4

Nc1cc(O)c(Cl)cc1Cl
PXC50 (MAX_EFFECT 7.034220532): < 3
PXC50 (MAX_EFFECT 11.44708423): < 3

O=C(NCC1CCCCN1C(=O)c1cccc2ccccc12)c1ccccc1 (stereo not given)
PXC50 (BOTTOM 0.770786067, HILLSLOPE 2.128077678, MAX_EFFECT 96.73659674, TOP 102.5562093): 4.68
PXC50 (BOTTOM 1.426381969, HILLSLOPE 1.713383958, MAX_EFFECT 97.20930233, TOP 108.6916663): 4.55

CCCN(CCOC)c1nc(C)nc2sccc12
PXC50 (MAX_EFFECT 12.79373368): < 4
PXC50 (MAX_EFFECT 15.14360313): < 4

CS(=O)(=O)N1CCN(c2ccc3ccc(C(=O)NCCN4CCc5ccccc5C4)cn23)CC1
PXC50 (BOTTOM 9.287524867, HILLSLOPE 2.626114762, MAX_EFFECT 78.976234, TOP 76.44379257): 4.95
PXC50 (BOTTOM -0.296501823, HILLSLOPE 1.63582329, MAX_EFFECT 73.68421053, TOP 78.31707036): 5.09

OB1OCc2cc(Cl)ncc21
PXC50 (MAX_EFFECT 7.762557078): < 4
PXC50 (MAX_EFFECT 14.1509434): < 4

Cc1nc(NC(C(=O)O)C(C)C)c2c(C)c(C)sc2n1 (stereo not given)
PXC50 (MAX_EFFECT 8.0): < 4
PXC50 (MAX_EFFECT 9.523809524): < 4

C[C@@H](Oc1cc(-n2cnc3cc(N)ccc32)sc1C(N)=O)c1ccccc1Cl
PXC50 (MAX_EFFECT 24.18604651): < 4
PXC50 (MAX_EFFECT 25.87412587): < 4

O=C(NCC1(O)CCCCC1)c1cc(=O)c2cc(F)cc(O)c2o1
PXC50 (MAX_EFFECT 3.03030303): < 4
PXC50 (MAX_EFFECT 5.182341651): < 4

Cc1nnc(NCC2(c3ccccc3)CCC2)c(C#N)c1C
PXC50 (MAX_EFFECT 19.71830986): < 4
PXC50 (MAX_EFFECT 20.92592593): < 4

Cc1sc2nc(CCN)nc(N3CCC(N4CCCC4)CC3)c2c1C
PXC50 (MAX_EFFECT 14.62140992): < 4
PXC50 (MAX_EFFECT 16.44908616): < 4

CS(=O)(=O)N1CCN(c2ccc3ccc(C(=O)NC4CCCC4)nn23)CC1
PXC50 (MAX_EFFECT 4.387568556): < 4
PXC50 (MAX_EFFECT 8.612440191): < 4

N[C@H]1CCOc2c(Cl)cc(Cl)cc21
PXC50 (MAX_EFFECT 2.517162471): < 2.7
PXC50 (MAX_EFFECT 3.676470588): < 2.7

O=C(CC1CCCCC1)N1CCC(c2ncc3c(n2)CCNC3)CC1
PXC50 (MAX_EFFECT 14.51247166): < 4
PXC50 (MAX_EFFECT 29.90654206): < 4

CC(C)C[C@H](N)C(=O)Nc1cccnc1Oc1ccc(Cl)cc1
PXC50 (MAX_EFFECT 2.186878728): < 4
PXC50 (MAX_EFFECT 7.568807339): < 4

CCOC(=O)c1sc2nc(C)nc(NC3CCN(C4CC4)CC3)c2c1C
PXC50 (MAX_EFFECT 19.59798995): < 4
PXC50 (MAX_EFFECT 24.32432432): < 4

N[C@H](COc1cccc(F)c1Oc1ccc(Cl)cc1)C1CCOCC1
PXC50 (MAX_EFFECT 9.316770186): < 4
PXC50 (MAX_EFFECT 10.44776119): < 4

Cc1nc(N2CCN(c3cnccn3)CC2)c2c3c(sc2n1)CCCC3
PXC50 (MAX_EFFECT 22.45989305): < 4
PXC50 (MAX_EFFECT 25.13661202): < 4

O=C(NCC1CCCCC1)c1cc(=O)c2cc[nH]c(=O)c2o1
PXC50 (MAX_EFFECT 5.901116427): < 4
PXC50 (MAX_EFFECT 6.333973129): < 4

O=C(c1c[nH]cn1)N1CCC(F)(F)C2(CCN(c3cccc(F)c3)C2)C1 (stereo not given)
PXC50 (MAX_EFFECT 45.5399061): < 4
PXC50 (MAX_EFFECT 46.11111111): < 4

OC1CN(c2nc(C3CC3)nc3sc4c(c23)CCCC4)C1
PXC50 (MAX_EFFECT 6.914893617): < 4
PXC50 (MAX_EFFECT 8.808290155): < 4

CCNc1nc(CN2CCCCC2)nc2scc(-c3ccccc3)c12
PXC50 (MAX_EFFECT 17.42424242): < 4
PXC50 (MAX_EFFECT 18.36734694): < 4

CN1CCN(c2ccc3ccc(C(=O)N4CCCO4)cn23)CC1
PXC50 (MAX_EFFECT 9.85915493): < 4
PXC50 (MAX_EFFECT 16.48148148): < 4

CCc1nc(NCCOC)c2c3c(sc2n1)CCC3
PXC50 (MAX_EFFECT 5.793450882): < 4
PXC50 (MAX_EFFECT 9.41475827): < 4

Nc1noc2ccc(-c3cnc4ccc(NCc5cccnc5)nn34)cc12
PXC50 (MAX_EFFECT 15.26717557): < 4
PXC50 (MAX_EFFECT 15.78947368): < 4

Cc1cc(C)n(-c2nc(N(C)C)c3c4c(sc3n2)CCCC4)n1
PXC50 (BOTTOM 3.265302341, HILLSLOPE 1.809282706, MAX_EFFECT 78.125, TOP 100.0): 4.28
PXC50 (BOTTOM 6.620107204, HILLSLOPE 2.145601955, MAX_EFFECT 79.8245614, TOP 100.0): 4.28

Cn1cc(CN2CCC(F)(F)C3(CCN(c4cccnc4)C3)C2)cn1 (stereo not given)
PXC50 (MAX_EFFECT 3.888888889): < 4
PXC50 (MAX_EFFECT 8.450704225): < 4
